Rab9 prom act = Rab9 promoter activation; Potency, µM (titrated, usually from 9.22 µM), actives largely listed as activators; hit rate 2.8% among 320,000; Huh7 Rab9 promoter-luciferase reporter, luminescence, 24 h; note: nearly all actives have a fitted effect of over 60% in size
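Huh7 cells stably carrying a Rab9 promoter-luciferase reporter, 1500 cells per well in OP-MEM I with 10% FBS, treated with compound 24 hours at 37C. Luciferase activity read by luminescence after 10 minutes with Amplite reagent.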
NPC1 prom act = activators of NPC1 promoter. Potency, µM (top dose mostly 9.22 µM), most hits filed as activators. hit rate 2.4% among 320,000. Huh7 NPC1 promoter luciferase reporter, 24 h. AID 485313; note: nearly all actives have a fitted effect of over 60% in size
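Luminescence from an NPC1 promoter-driven luciferase reporter in stably transfected Huh7 cells was measured after 24 h compound treatment at 37 °C, followed by 10 min ambient incubation with luciferase detection reagent.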
ELG1 genotoxic = genotoxicity induction in ELG1-luciferase HEK293T cells. AID 504466. Potency, µM (series often up to 46 µM), actives largely listed as activators. hit rate 1.3% among 330,000. HEK293T ELG1-luciferase reporter, luminescence, 16 h; note: nearly all actives have a fitted effect of over 60% in size
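HEK293T cells expressing luciferase-tagged ELG1 were exposed to compound or DMSO vehicle for 16 hr at 37 °C and 5% CO2. Luciferase activity was then measured with ONE-Glo after 30 min at room temperature.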
SMN2 splice up = enhancers of SMN2 splice variant expression; HEK293 SMN2-luciferase splicing reporter, luminescence, 30-36 h; Potency, µM (highest dose often 46.1 µM), hits mostly activators; hit rate 2.8% among 210,000; AID 1458; note: nearly all actives have a fitted effect of over 55% in size
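qHTS luciferase splicing reporter: luminescence rises when SMN2 exon 7 is included in transfected HEK293 cells. Compound exposure lasted 30-36 h at 37C, with 4.5 mM final sodium butyrate as control, followed by a ONE-Glo read.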
Luc counter = Kinase-Glo luciferase inhibition (counter-screen); Q27757; Kinase-Glo luciferase, ATP luminescence, 8 min; Potency, µM (highest dose often 38.3 µM), usual class: inhibitors; hit rate 0.28% among 200,000; AID 1379; note: nearly all actives have a fitted effect of over 60% in size
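Light output from Kinase-Glo luciferase with luciferin and 10 uM ATP in 50 mM imidazole pH 7.2, KCl, MgCl2, Tween 20, BSA; compound pin-delivered, 8-min ambient incubation, then luminescence read.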
FLuc modulator = inhibits or activates purified firefly luciferase, miR-21 counter-screen. P08659. purified FLuc, Km substrates, luminescence inhibition. Potency, µM (highest dose often 57.5 µM), most hits filed as inhibitors. hit rate 6.9% among 360,000; note: nearly all actives have a fitted effect of over 55% in size
Target sequence (P08659 whole entry, looked up): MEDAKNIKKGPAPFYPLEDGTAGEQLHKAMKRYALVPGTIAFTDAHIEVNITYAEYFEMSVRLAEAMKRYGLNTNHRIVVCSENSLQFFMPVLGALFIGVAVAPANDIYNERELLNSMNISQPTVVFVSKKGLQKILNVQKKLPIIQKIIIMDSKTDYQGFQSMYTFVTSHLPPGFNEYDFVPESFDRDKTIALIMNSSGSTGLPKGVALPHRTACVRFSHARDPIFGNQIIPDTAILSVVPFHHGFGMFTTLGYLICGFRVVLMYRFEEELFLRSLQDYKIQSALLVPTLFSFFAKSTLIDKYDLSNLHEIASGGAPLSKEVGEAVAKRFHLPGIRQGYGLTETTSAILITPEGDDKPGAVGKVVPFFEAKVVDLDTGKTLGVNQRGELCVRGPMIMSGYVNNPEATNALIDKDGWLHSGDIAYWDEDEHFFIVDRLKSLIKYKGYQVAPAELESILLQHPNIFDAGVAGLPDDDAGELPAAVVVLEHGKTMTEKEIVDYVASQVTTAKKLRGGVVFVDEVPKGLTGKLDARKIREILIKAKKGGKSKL
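Purified P. pyralis luciferase, 10 nM final, with Km-level 10 uM D-luciferin and 10 uM ATP in 50 mM Tris acetate pH 7.5, 10 mM Mg acetate, 0.01% Tween-20, 0.05% BSA; 6-point qHTS titration about 60 µM downward; luminescence read.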
Hits are given with their value; – = inactive; ? = inconclusive; · = no result shown; [ ] = another dose, or the depositor's remark. Rows were chosen to be rich in hits. Some 7.5% of all compounds tested hit in one or more screens of this group. Calls come from the whole dose curve; as a rule, active = well fitted curve in the direction sought with a large enough effect; inconclusive = small, poorly fitted or top-dose-only effect, or another doubt; inactive = no such curve, though single readings can be large; an effect the other way counts as inactive or inconclusive.

SMILES	Rab9 prom act	NPC1 prom act	ELG1 genotoxic	SMN2 splice up	Luc counter	FLuc modulator
Cc1cc(OCC(=O)Nc2ccc(Br)cc2)cc2c1C(=O)CC(C)(C)O2	–	–	–	·	·	–
COc1cccc(NC(=O)c2ccc(CN3CCOCC3)cc2)c1	3.2µM	4µM	–	?	–	11µM
CCc1ccccc1-n1nnc(-c2nc(-c3ccccc3F)no2)c1C	·	·	·	·	·	1.2µM
CCSc1cc(C)nc2c(-c3ccc(Cl)cc3)c(C)nn12	–	–	–	–	–	–
CCc1ccc2oc(-c3cccc(NC(=O)c4cccnc4)c3)nc2c1	?	?	–	–	–	1.35µM
Cc1ccc(Cn2nc(C)cc2C(=O)Nc2ccccc2Cl)cc1	2.51µM	?	23.1µM	·	·	12µM
O=C(c1cc(-c2cccs2)on1)N1CCCc2ccccc21	–	–	?	–	–	16.9µM
CC(C)c1ccc(C(=O)NC(=S)Nc2ccc3[nH]c(=O)[nH]c3c2)cc1	–	–	–	·	·	?
O=c1[nH]nc(SCc2nc3ccccc3s2)n1C1CC1	?	–	21µM	?	–	24µM
COc1ccc(C(=O)CCNc2cccc(Cl)c2)cc1	3.5µM	?	?	?	–	?
Cc1cc(CN2CCCCC2C(=O)Nc2ccc(Oc3cccnc3)cc2)oc1C (stereo not drawn)	–	–	–	·	·	–
COc1cc(C)ccc1OCc1cc(C(=O)N(C)CCCN2CCOCC2)no1	2.5µM	2.8µM	18µM	·	·	12µM
COc1ccc(NC(=O)CSc2nnc(NC(=O)c3ccc(S(=O)(=O)N4CCOCC4)cc3)s2)cc1	–	–	?	?	–	2.7µM
Clc1ccc(-c2cc3ccccc3[nH]2)cc1	3.98µM	?	?	–	–	9.53µM
COc1ccccc1C(=O)Nc1ccc2c(c1)nc1n2CCN(C2CCCCC2)C1	–	–	–	·	·	–
CCc1ccc2oc(-c3ccc(C)c(NC(=O)c4ccc(C#N)cc4F)c3)nc2c1	·	·	·	–	·	17µM
CCC(=O)N1CCc2cc(S(=O)(=O)NCCC(=O)Nc3cccc(SC)c3)ccc21	·	·	·	–	·	–
O=c1oc(CCCO)cc2ccc(C#Cc3cccnc3)cc12	·	·	–	·	·	·
CCc1ccc(OCC(=O)Nc2ccc(S(=O)(=O)Nc3onc(C)c3C)cc2)cc1	·	·	·	–	·	12µM
Cc1cc(N=NC(=O)c2ccccc2O)c2ccccc2c1O	3.2µM	?	–	–	–	11µM
Nc1c(C(=O)N2CCCC2)sc2nc(-c3ccccc3)ccc12	1.58µM	2µM	?	·	·	4.78µM
COc1ccc(Nc2nnc(SCC3CCCO3)s2)cc1 (stereo not drawn)	?	–	–	–	–	19µM
CCCCC12CN3CC(C)(CN(C1)C3c1c(C)[nH]c(=O)[nH]c1=O)C2=O (stereo not drawn)	·	·	·	–	·	–
COc1ccc(-c2[nH]c(-c3ccc(OC)c(OC)c3)nc2SCC(=O)Nc2ccccc2)cc1	·	·	·	–	·	–
CC(C)COc1ccc(CNC(=S)Nc2ccccc2)cc1Cl	–	–	–	·	·	–
SMILES	Rab9 prom act	NPC1 prom act	ELG1 genotoxic	SMN2 splice up	Luc counter	FLuc modulator
CCOc1ccc2nc(NC(=O)COC)sc2c1	1.3µM	2µM	2µM	11µM	–	5.4µM
O=C(CNc1ccccc1OC(F)F)N1CCc2ccccc21	3.2µM	3.2µM	?	14µM	–	?
O=C1c2ccccc2S(=O)(=O)N1Cc1ccccc1[N+](=O)[O-]	–	–	–	·	·	–
COCCNC(=O)c1c[nH]c2ccc(S(=O)(=O)N(C)c3ccc(C)c(C)c3)cc2c1=O	–	–	–	·	·	–
CCCCOC(=O)Nc1nc2ccc(OC)cc2s1	–	–	?	–	–	?
Cc1ccc(C(=O)Nc2ncc(C)s2)s1	?	0.45µM	?	·	·	0.85µM
CC(=O)c1ccc(NC(=O)CSc2n[nH]c(-c3cccnc3)n2)cc1	–	–	–	·	·	?
O=C(Nc1nccs1)c1ccc(COc2ccc(Cl)cc2)o1	·	·	·	–	–	?
Cc1c(CCC(=O)NCCC(=O)O)c(=O)oc2c(C)c3oc4c(c3cc12)CCCC4	–	–	–	·	·	?
Cc1ccc(S(=O)(=O)N2C[C@@H]3[C@H]4CC[C@H](C4)[C@@H]3[C@@H](C)C2CC(=O)c2ccccc2)cc1 (stereo partly drawn)	·	·	–	·	·	·
Cc1ccc(NC(=O)c2cccc(NC(=O)CCC(=O)O)c2)cc1C	–	–	–	–	–	8.5µM
CN(C)S(=O)(=O)c1ccc(C(=O)NCc2ccccc2)cc1	–	–	–	–	–	–
CCn1c(C)nc2cc(C(=O)NN=Cc3ccccc3OC(F)F)ccc21	·	·	–	·	·	·
COCCCNC(=O)C1CCN(c2nc3ccc(Cl)cc3[nH]2)CC1	·	·	·	·	·	–
Cc1ccc(Nc2nc(N)c3ccccc3n2)cc1C	0.501µM	0.501µM	?	·	·	0.536µM
O=C(c1ccccc1)[C@H]1[C@H](c2ccccc2)[C@@]2(N=C(c3ccccc3)OC2=O)C2c3ccccc3C=NN21 (stereo partly drawn)	4.5µM	4µM	–	?	–	?
Clc1ccc(OCCSc2ncccn2)cc1	3.5µM	2.5µM	8.2µM	25µM	–	6.7µM
